The results in this text go back to PubChem BioAssay (NCATS).

“And” between values parts separate entries of the source, which are not always exact repeats. Equal values may be shown once. Inconclusive results are not listed. The source made the active and inactive calls. Unless noted, calls follow the shape of the dose curve; as a rule, active = well fitted curve in the direction sought with a large enough effect; inconclusive = small, poorly fitted or top-dose-only effect, or another doubt; inactive = no such curve, though single readings can be large; an effect the other way counts as inactive or inconclusive. Residues, ends and D or L forms follow the SMILES beside them. *: point of attachment. Cbz = O=C(OCc1ccccc1)*
% is scaled to controls: 0 for no effect and ±100 for the full control effect; potency is read from the fitted curve at half-maximal effect.

In one experiment the target is Cytochrome P450 2C9 (Homo sapiens) (UniProt P11712). Nature of the experiment: Cytochrome P450 family 2 subfamily C member 9 (CYP2C9) small molecule antagonists: luciferase biochemical (cell-free) qHTS assay (AID 1645842; active = well fitted curve in the direction sought with a large enough effect in the repeat runs; an effect the other way counts as inactive or inconclusive; also: nearly all actives have a fitted effect of over 55% in size). The following applies: P450-Glo CYP2C9 enzyme assay, luciferin luminescence; series mostly up to 57.4 µM; activity change, negative = inhibition: at the top concentration. A digest of the protocol: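 P450-Glo CYP2C9 system: proluciferin substrate with enzyme in mix containing 0.4% BSA, 10 min at room temperature, then NADPH regeneration solution added and incubated 1 h at 37C. Detection reagent stopped reaction; luminescence read after 20 min as RLU.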
Chain of Cytochrome P450 2C9 (Homo sapiens) (P11712 whole entry, looked up): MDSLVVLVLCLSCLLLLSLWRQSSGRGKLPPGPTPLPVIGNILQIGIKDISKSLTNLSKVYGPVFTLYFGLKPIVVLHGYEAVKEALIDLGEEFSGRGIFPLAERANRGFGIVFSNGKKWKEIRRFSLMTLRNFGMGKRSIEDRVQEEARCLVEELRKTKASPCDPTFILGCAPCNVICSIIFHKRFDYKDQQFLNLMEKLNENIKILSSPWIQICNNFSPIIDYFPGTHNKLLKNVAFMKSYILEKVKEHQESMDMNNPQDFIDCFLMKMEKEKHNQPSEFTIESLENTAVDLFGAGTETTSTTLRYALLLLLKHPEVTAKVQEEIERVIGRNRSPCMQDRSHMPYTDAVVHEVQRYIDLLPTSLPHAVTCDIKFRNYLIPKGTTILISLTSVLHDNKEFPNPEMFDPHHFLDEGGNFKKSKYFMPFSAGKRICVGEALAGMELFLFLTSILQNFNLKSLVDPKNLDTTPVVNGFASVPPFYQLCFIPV
For orientation: qHTS replaces the single test concentration by a dilution series.
Regarding `CC(C)C[C@H](NC(=O)CNC(=O)c1cc(Cl)ccc1Cl)B1OC(=O)CC(CC(=O)O)(C(=O)O)O1` (stereo not given in full), the “activity change, negative = inhibition” value is 10.2% (inactive).
For `CCCCOc1ccc(C(=O)Nc2ccc(F)cc2F)cc1`, the Potency was 7.56 µM (active).
Take `Oc1ccc([C@@H]2Oc3ccc(O)cc3[C@@H]3CCC[C@@H]32)cc1`: the “activity change, negative = inhibition” value was -25.8% (inactive).
Turning to `c1cncc(CN2CCC(n3ncc4c(N5CCOCC5)nc(-c5ccc6[nH]ccc6c5)nc43)CC2)c1`, the Potency was 1.9 µM (active).
On to `COc1ccc(S(=O)(=O)Nc2cccnc2Nc2ccc(O)cc2)cc1`, for which the Potency was 8.49 µM (active).
In the case of `O=C(O)c1ccc(Nc2ncc3c(n2)-c2ccc(Cl)cc2C(c2c(F)cccc2F)=NC3)cc1`, the Potency is 21.3 µM (active).
Still for that read-out and setting: with `Cc1cncc2cccc(S(=O)(=O)N3CCCN(C(=O)CN)C[C@@H]3C)c12` the figure was 19 µM (active).
`Cc1cnc(Nc2ccc(N3CCN(C)CC3)cc2)nc1Nc1cccc(S(=O)(=O)NC(C)(C)C)c1`: the “activity change, negative = inhibition” value is 2.36% (inactive).
Take `CCOC(=O)[C@@H](N)Cc1ccc(-c2cc(O[C@H](c3ccc(Cl)cc3-n3ccc(C)n3)C(F)(F)F)nc(N)n2)cc1`: the Potency was 6.01 µM (active).
Regarding `COc1ccc(C[C@@H](C)[C@@H](C)Cc2ccc(OC)c(OC)c2)cc1OC`, the Potency was 3.01 µM (active).

System in the next experiment: not listed separately
Put plainly: Primary qHTS for inhibitors of nuclear receptor binding SET domain protein 2 (NSD2) in an isogenic RCH-ACV NSD2 p.E1099K mutant (9B) (AID 1645876). Also: nearly all actives have a fitted effect of over 70% in size. As to conditions: RCH-ACV (leukaemia line) NSD2 E1099K (9B) viability, CellTiter-Glo, 72 h; series mostly up to 44.9 µM; activity change, negative = viability loss: at the top concentration.
With `NC(=O)N1CCC(CC(=O)N2CCC([C@H]3c4ncc(Br)cc4CCc4cc(Cl)cc(Br)c43)CC2)CC1`, the Potency is 14.8 µM (active).
For `CCCCCCCN(CC)CCCC(O)c1ccc(NS(C)(=O)=O)cc1` (stereo not given), the “activity change, negative = viability loss” value is 4.17% (inactive).
In the case of `CC(=O)NC(CS)C(=O)O` (stereo not given), the “activity change, negative = viability loss” value was 9.92% (inactive).
With `COc1ccc(C=Cc2cc(OC)c(OC)c(OC)c2)cc1NC(=O)[C@H](N)CO`, the Potency was 0.118 µM (active).
Turning to `Cc1ccc(O)c(C(CCN(C(C)C)C(C)C)c2ccccc2)c1` (stereo not given), the call was inactive.
For the compound `CC(C)[C@H](CO)Nc1nc(Nc2cccc(Cl)c2)c2ncn(C(C)C)c2n1`, the Potency was 9.34 µM (active).
Consider `C[C@H](CCC(=O)O)[C@H]1CCC2C3C[C@H](O)[C@@H]4C[C@H](O)CC[C@]4(C)C3CC[C@@]21C` (stereo not given in full), for which the “activity change, negative = viability loss” value is 9.32% (inactive).
As for `CCOC(=O)C1=C(C)NC(=S)NC1c1cccc(O)c1` (stereo not given), the “activity change, negative = viability loss” value was -27.7% (inactive).
In the case of `COc1cc2c(cc1OC)[C@@H]1C(=O)c3ccc4c(c3O[C@@H]1CO2)C=CC(C)(C)O4`, the Potency was 16.4 µM (active) and 1.86 µM (active).
Regarding `CC(C)C[C@H](NC(=O)CNC(=O)c1cc(Cl)ccc1Cl)B1OC(=O)CC(CC(=O)O)(C(=O)O)O1` (stereo not given in full), the Potency is 0.186 µM (active).
With `O=C1NCCc2[nH]c(-c3ccncc3)cc21`, the Potency is 2.35 µM (active).
Turning to `Nc1nc2c(c(=O)[nH]1)N(C=O)[C@H](CNc1ccc(C(=O)N[C@@H](CCC(=O)O)C(=O)O)cc1)CN2`, the “activity change, negative = viability loss” value is 8.84% (inactive).
Consider `NC(=O)Nc1cc(-c2ccc(CN3CCOCC3)cc2)sc1C(N)=O`, for which the Potency is 0.662 µM (active).
Consider `CCCCOc1ccc(C(=O)Nc2ccc(F)cc2F)cc1`, for which the “activity change, negative = viability loss” value is 0.332% (inactive).
As for `CC(=O)O[C@H]1C[C@@H]2CC[C@H]3[C@H]4C[C@H]([N+]5(C)CCCCC5)[C@@H](OC(C)=O)[C@@]4(C)CC[C@@H]3[C@@]2(C)C[C@H]1[N+]1(C)CCCCC1`, the “activity change, negative = viability loss” value is 2.14% (inactive).
Take `CC(=O)SCC(Cc1ccccc1)C(=O)NCC(=O)OCc1ccccc1` (stereo not given): the “activity change, negative = viability loss” value is -12.4% (inactive).
As to `Oc1ccc([C@@H]2Oc3ccc(O)cc3[C@@H]3CCC[C@@H]32)cc1`, the Potency is 8.33 µM (active).
Turning to `c1cncc(CN2CCC(n3ncc4c(N5CCOCC5)nc(-c5ccc6[nH]ccc6c5)nc43)CC2)c1`, the Potency was 916 nM (active) and 833 nM (active).
Still for that read-out and setting: then `O=C(Nc1nnc(-c2ccco2)o1)c1cc(-c2ccccc2)nc2ccccc12`, with 18.6 µM (active); and `CC(C(C)N1CC(=O)NC(=O)C1)N1CC(=O)NC(=O)C1` (stereo not given), with 5.25 µM (active); and `COc1ccc(S(=O)(=O)Nc2cccnc2Nc2ccc(O)cc2)cc1`, with 9.34 µM (active).
Regarding `O=C(O)c1ccc(Nc2ncc3c(n2)-c2ccc(Cl)cc2C(c2c(F)cccc2F)=NC3)cc1`, the Potency is 258 nM (active) and 742 nM (active).
With `c1coc(CNc2ncnc3nc[nH]c23)c1`, the “activity change, negative = viability loss” value was -8.05% (inactive).
Regarding `O=C(NC1CC1)c1cccc(-c2ccc3c(NC(=O)C4CC4)n[nH]c3c2)c1`, the Potency is 8.33 µM (active).
Still for that read-out and setting: with `Cc1cnc(Nc2ccc(N3CCN(C)CC3)cc2)nc1Nc1cccc(S(=O)(=O)NC(C)(C)C)c1` the figure was 1.66 µM (active).
As to `Cc1cc(C(=O)NOCCO)c(Nc2ccc(I)cc2F)n(C)c1=O`, the “activity change, negative = viability loss” value was -21.7% (inactive).
With `Nc1nc(N)c2nc(-c3cccc(O)c3)c(-c3cccc(O)c3)nc2n1`, the Potency was 16.4 µM (active) and 18.6 µM (active).
`CCCNS(=O)(=O)Nc1ncnc(OCCOc2ncc(Br)cn2)c1-c1ccc(Br)cc1`: the Potency was 18.6 µM (active).
Take `Cn1cc(C[C@@H](N)C(=O)O)c2ccccc21`: the activity change, negative = viability loss was -2.38% [at 9.23 µM] (inactive).
Take `CCN(CC)CCCCNc1ncc2c(n1)N(C)C(=O)N(c1c(Cl)c(OC)cc(OC)c1Cl)C2`: the Potency is 14.8 µM (active).
Turning to `CC(C)C[C@@H](C=O)NC(=O)[C@H](CC(C)C)NC(=O)[C@H](CC(C)C)NC(=O)OCc1ccccc1` (Cbz-Leu-Leu-Leu-aldehyde), the Potency is 1.05 µM (active).
As to `NC(=NCCCCCCN=C(N)N=C(N)Nc1ccc(Cl)cc1)N=C(N)Nc1ccc(Cl)cc1`, the Potency is 4.17 µM (active).
As for `CC(Oc1ccc(O)cc1)(P(=O)(O)O)P(=O)(O)O`, the “activity change, negative = viability loss” value was 3.86% (inactive).
On to `Cn1cnc(=N)c2[nH]cnc21`, for which the “activity change, negative = viability loss” value is -0.341% [at 91.9 µM] (inactive).
For `O=C(O)CCCCCC(=O)NN=C1CCCC1`, the call was inactive.
